# Screening results from PubChem BioAssay.
# JMJD2C inh: inhibitors of GASC-1 histone demethylase, primary screen, biochemical, fluorescence, DELFIA europium. Lysine-specific demethylase 4C (Homo sapiens), Q9H3R0. inhibition, % at 2.35 µM. GST-JMJD2C(1-420) H3K9me3 demethylation. hit rate 0.069% among 330,000;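 active = more than half of a compound's replicate wells show inhibition beyond 50%, single wells judged on their own value; inconclusive = some, but no more than half, of replicates pass 50% inhibition; inactive = no replicate passes 50% inhibition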;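 note: signal counts dimethyl H3K9 product captured on neutravidin plate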
# V-ATPase pHluor: regulators of yeast V-ATPase proton pumping, primary screen, pHLuorin cytosolic pH fluorescence | S. cerevisiae | hit rate 0.37% among 350,000 | response, % at 10 µM; in the data active = response mostly above about 7.3%, no sharp cut-off; inactive = mostly below about 5.4%; note: actives read high
# HTR2A ag: mouse Htr2a agonists via beta-arrestin recruitment, primary screen, cell-based, luminescence; 5-hydroxytryptamine receptor 2A (Mus musculus), P35363; CHO-K1 mHTR2A beta-arrestin complementation; percent of 30 µM serotonin response; activation, % at 7.6 µM; hit rate 0.66% among 360,000;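 active = activation above a run cutoff, the mean activation of all tested compounds plus 3 SD, cut at about 14% in these data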
# Granule exo inh: LAMP-1 surface exposure blockers, TALL-104 cells – cell-based, flow cytometry, MLPCN library, primary screen | AID 651702, 2012 | inhibition, % at 10 µM | hit rate 0.66% among 360,000 | TALL-104 LAMP-1 surface exposure; cells stimulated with thapsigargin and PMA;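 active = inhibition above about 55%, limit read from the data; inconclusive = no clear call, values can overlap the other calls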
# MEX-5 binding: MEX-5 zinc finger RNA-binding disruptors – biochemical, C. elegans, fluorescence polarization, MLPCN library, primary screen; Zinc finger protein mex-5 (Caenorhabditis elegans), Q9XUB2; hit rate 0.38% among 300,000; activity score (negative = inhibition of binding), % at 10 µM; MEX-5/FITC-TCR2 RNA binding; hits give low values;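 active = inhibition past about -25% in most replicates, and total fluorescence under double the plate's negative control median, limit read from the data; inconclusive = replicates evenly split on the limit, or fluorescence at least double controls; inactive = too little inhibition in most replicates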
# Target sequence (Q9XUB2 whole entry, looked up): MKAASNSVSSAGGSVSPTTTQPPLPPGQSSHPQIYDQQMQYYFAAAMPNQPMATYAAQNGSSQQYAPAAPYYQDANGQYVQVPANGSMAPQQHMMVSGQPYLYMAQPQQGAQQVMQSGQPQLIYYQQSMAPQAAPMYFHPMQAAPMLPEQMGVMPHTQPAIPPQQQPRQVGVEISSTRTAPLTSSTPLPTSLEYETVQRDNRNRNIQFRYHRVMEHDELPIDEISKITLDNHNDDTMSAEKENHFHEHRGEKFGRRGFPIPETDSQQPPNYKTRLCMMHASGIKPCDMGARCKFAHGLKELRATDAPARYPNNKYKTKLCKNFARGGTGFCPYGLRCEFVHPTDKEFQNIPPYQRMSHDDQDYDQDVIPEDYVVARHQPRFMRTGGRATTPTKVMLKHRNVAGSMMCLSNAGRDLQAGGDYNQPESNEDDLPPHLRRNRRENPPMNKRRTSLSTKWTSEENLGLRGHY
# VLA-4 inh: inhibition in human VLA-4 binding assay, primary screen, VLA-4 allosteric modulator project, MLPCN library, flow cytometry, VLA-4 expressing cells; Integrin alpha-4 (Homo sapiens), P13612; ligand binding flow cytometry; inhibition, % (about 7 µM as worked out from the volumes in the protocol); hit rate 0.2% among 330,000; AID 2557, 2010; in the data active = inhibition above about 50%
# MOR ag counter: OPRM1 agonists via beta-arrestin recruitment, confirmation, counter-screen for mouse HTR2A agonist project, cell-based, luminescence, single concentration; AID 624380, 2012; U2OS OPRM1 beta-arrestin PathHunter; DMSO 0%, DAMGO 9.3 µM 100%; hit rate 5.3% among 2,300; shares compounds with HTR2A ag; activation, % at 9.3 µM;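 active = mean activation above the mean of DMSO-only wells plus 3 SD, cut at about 0.5% in these data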
# m5-HT2A ag conf: mouse HTR2A agonists, beta-arrestin recruitment, confirmation, cell-based, luminescence, CHO-K1 PathHunter, triplicate; DMSO 0%, 30 µM serotonin 100%; hit rate 19% among 2,300; activation, % at 7.6 µM; shares compounds with HTR2A ag;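 active = mean activation across triplicates above the hit threshold derived in the original primary screen, cut at about 15% in these data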
# Hits are given with their value; 0 = inactive; ? = inconclusive; - = not tested or not shown. Sampled rows, rich in hits. Any-hit rate of the full collection: about 2.2%.
SMILES,JMJD2C inh,V-ATPase pHluor,HTR2A ag,Granule exo inh,MEX-5 binding,VLA-4 inh,MOR ag counter,m5-HT2A ag conf
O=C(C(=O)N1CCOCC1)c1cn(Cc2ccc(F)cc2)c2ccccc12,0,0,0,0,0,0,-,-
CCC(C)N1CCN(C(=O)Cc2ccccc2)CC1 (configuration not stated),0,0,20.1,0,0,0,0,0
CC1=C[C@@H]2c3cccc4[nH]cc(c34)C[C@H]2N(C)C1,0,0,27.9,0,-57.8,0,0.8,143.8
CC(=O)C1C(N2CC2)CC2C3CC=C4CC(O)CCC4(C)C3CCC21C (configuration not stated),-,0,33.0,0,-,-,0,0
C[C@@H]1O[C@@H](O[C@@H]2C=C3CCC4C(CC[C@]5(C)[C@@H](c6ccc(=O)oc6)CC[C@]45O)[C@@]3(C)CC2)[C@H](O)[C@H](O)[C@H]1O (some centres not stated),-,0,16.2,0,-,0,7.7,27.9
O=C(c1c[nH]cc1-c1ccccc1)c1cccc2ccccc12,0,0,20.4,0,0,0,0,0
Cc1ccc(CC(=O)N2CCN(Cc3ccccc3)CC2)cc1,0,0,0,0,0,0,-,-
FC(F)(F)c1ccc(CNCCc2ccc3c(c2)OCO3)cc1,0,0,0,0,0,0,-,-
CN(C(=O)Oc1ccc(C(C)(C)C)cc1)c1ccccc1,0,0,0,0,0,0,-,-
O=C(NCNC(=O)NC1C(=O)NC(=O)N1CO)NC1C(=O)NC(=O)N1CO (configuration not stated),-,0,16.7,0,-,0,0,0
O=c1c([N+](=O)[O-])cn(O)cc1[N+](=O)[O-],-,0,0,0,-,-,-,-
COc1ccc(-n2nnnc2C(c2ccccc2OC(F)(F)F)N2CCC(n3c(=O)[nH]c4ccccc43)CC2)cc1 (configuration not stated),-,-,15.7,0,-,-,-,0
Clc1cccc(CNCCc2ccc3c(c2)OCO3)c1,0,0,32.3,0,0,0,0,0
COc1cc2c(cc1OC)-c1c3c(cc4c1[C@@H](C2)N(C)CC4)OCO3,0,0,0,0,0,0,-,-
CCCCc1ccc2[nH]cc(CCN)c2c1,0,0,25.7,0,0,0,0,50.4
C[C@@H]1O[C@@H](O[C@@H]2C=C3CC[C@@H]4C(CC[C@]5(C)[C@@H](c6ccc(=O)oc6)CC[C@]45O)[C@@]3(C)CC2)[C@H](O)[C@H](O)[C@H]1O (some centres not stated),0,0,18.3,0,-,0,6.3,0
CCCN(CCC)C1CCc2cccc(O)c2C1 (configuration not stated),0,0,52.6,0,0,0,0,91.7
Fc1ccc(CCNCc2cccc(Cl)c2)cc1,0,0,24.2,0,0,0,0,0
CC(=O)OC(C)(C)/C=C/C(=O)C(C)(O)C1[C@H](O)C[C@@]2(C)C3CC=C4C(CC[C@@H](O)C4(C)C)[C@]3(CO)C(=O)C[C@]12C (some centres not stated),0,0,25.2,0,0,0,0,0
O=C1NC(=O)[C@]2(Cc3ccccc3N3CCN(c4ccccc4)CC32)C(=O)N1c1ccccc1 (some centres not stated),0,0,0,0,0,0,-,-
Fc1ccc(CCNCc2ccc(Br)cc2)cc1,0,0,0,0,0,0,-,-
O=C(Cc1ccc(Br)cc1)N1CCN(Cc2ccccc2)CC1,0,0,21.4,0,0,0,0,0
CNCCc1ccc(O)c(O)c1,0,0,27.7,0,0,0,0,161.2
Clc1ccc(CNCCc2ccc3c(c2)OCO3)cc1,0,0,0,0,0,0,-,-
COCCO[C@H]1CCC2C3CC=C4C[C@@H](O)CC[C@]4(C)C3CC[C@@]21C (some centres not stated),0,0,0,0,-,0,-,-
SMILES,JMJD2C inh,V-ATPase pHluor,HTR2A ag,Granule exo inh,MEX-5 binding,VLA-4 inh,MOR ag counter,m5-HT2A ag conf
O=C(NC(=S)N1C[C@H]2C[C@H](C1)c1cccc(=O)n1C2)c1ccc(Cl)cc1Cl,0,0,0,0,0,0,-,-
CCCn1c(C)c(C(=O)c2cccc3ccccc23)c2ccccc21,0,0,0,0,-,0,-,-
Fc1ccccc1CNCCc1ccc2c(c1)OCO2,0,0,20.7,0,0,0,0,0
Cc1cc(=O)oc2c(C)c(OCC(=O)N3CCN(Cc4ccccc4)CC3)ccc12,0,0,0,?,0,0,-,-
S=C=Nc1cccc(C2(N3CCCCC3)CCCCC2)c1,-,0,23.7,0,-,0,-,0
CCCN(CCC)C1CCc2ccc(O)cc2C1 (configuration not stated),0,0,59.9,0,-,0,0,179.1
O=C(Cc1ccccc1)N1CCN(Cc2cccc(Br)c2)CC1,0,0,0,0,0,0,-,-
Oc1c(Cl)c(Cl)c(Cl)c(Cl)c1Cl,0,0,0,0,0,0,-,-
Oc1ccc(C2=CCNCC2)cc1O,0,0,35.7,0,0,0,0,117.2
O=C1c2ccccc2-n2nnc(-c3ccccc3)c2C2c3cc(Br)ccc3CCN12 (configuration not stated),-,-,16.3,0,-,-,0,0
CN1C(=O)NC(=O)[C@]2(Cc3ccccc3N3CCN(c4ccccc4)CC32)C1=O (some centres not stated),0,0,16.6,0,0,0,0,0
C[C@]12C[C@@H](O)[C@H](O)CC1=CCC1C2CC[C@@]2(C)C1CC[C@@H]2O (some centres not stated),-,0,0,0,-,0,-,-
COc1cc(C(O)CNC(C)C)cc(F)c1OC (configuration not stated),0,0,0,0,0,-,-,-
COc1ccc(C(c2nnnn2-c2ccc3c(c2)OCCO3)N2CCC(n3c(=O)[nH]c4ccccc43)CC2)cc1 (configuration not stated),-,-,18.5,0,-,-,-,15.1
COc1c2c(cc3c1OCO3)CCN(C)C2,0,0,17.7,0,-,0,0,52.8
CC(=O)c1cn(Cc2ccccc2C#N)c2ccccc12,0,0,0,0,0,0,-,-
